This note sets out measurements from PubChem BioAssay AID1508600 (Functional Genomics Laboratory (NCATS/FGL), 2020).

Hit rate of the full screen: of about 53,000 sequences, about 3,700 (7%) were called active. Only a selection was taken, and actives are over-represented in it overall. Unmarked numbers belong to inactive results.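 Rule for the calls: active = gene knockdowns whose robust z-score for IL-1 alpha signal is at least 2 or at most -2, so actives lie on both sides; inactive = the rest.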

The assay can be described thus: Components of the Cytosolic LPS Sensing Pathway: Gene Identification via Genome-wide siRNA Screen.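 Note: robust z of the log signal after scaling to non-targeting control siRNA wells of the plate.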 The following applies: RAW264.7 macrophages, IL-1a HTRF, actives lie on both sides, screened at 100 nM (by protocol), cells primed 5 h with Pam3CSK4 first. In short, it runs like this:
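Read-out: IL-1a HTRF on supernatant, divided by plate negative-control median ×100, log-transformed and converted to robust z-score. Cells were RAW264.7 given 100 nM siRNA, Pam3CSK4-primed 5 hours, then LipidA-transfected 24 hour.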
On the technique in general: TR-FRET usually uses a lanthanide donor and a delayed reading to cut background.
With GGAAUAGGAGCAAGUGUACTT against 9930021J03Rik, the z-score was 1.03.

Regarding GCUUUUCCGCUUCUACCGGTT against Nrp, the z-score is -0.505.

With GGACCAUAAGCACAUGAUUTT against Prl7c1, the z-score was 0.668.

“CCAGUCCUUGAAAAGAGCUTT against Olfr128”: the z-score is -2.35 (active).

GGAUGAGCAGAAAUGUGUATT against Plekho2: the z-score was 0.931.

Take GCAUUUCGUCAGGGCAAAATT against Fuca1: the z-score is -0.515.

With GGGCAUGGAACAAGAUGUCTT against Nckipsd, the z-score is -2.43 (active).

GGCUUUCCUUCGGAAGAAUTT against Abca14: the z-score was -1.15.

For the sequence GCUUGGAAGACAUUGACCCTT against Brsk2, the z-score is -0.996.

For the sequence GGGCAAAUAGUCAAUGACCTT against Ces1e, the z-score is 0.661.

With CUAAAUGCCUCCUACCUUUTT against Krtap4-16, the z-score was 1.89.

On to GGUUACUGCUCUCAUGUACTT against Olfr247, for which the z-score is -1.28.

Regarding GGCACGAUGGUUCAUCCUUTT against Plek2, the z-score is -2.01 (active).

Turning to GCACUGUUCUCAAAGUUAATT against Ddx3x, the z-score is -0.248.

With GCACGGAAGACUUACGAACTT against Cstf3, the z-score was 0.439.

As to AACUAGCAAUAUGAUGGAGTT against Chic1, the z-score is -0.55.

Regarding GGAAAUCAGAGAAUACUUCTT against Mfsd14b, the z-score was 2.04 (active).

Turning to GGAAUUCAGCUUUGUGCAATT against Asl, the z-score was 0.764.

Consider GCCCAAAGAUGACAUCGUATT against Gars, for which the z-score is 1.74.

Consider UACCCAUUGUCAAGUUGGATT against Grm4, for which the z-score was -0.634.

Regarding GGAGAAAAAGAGAUAAGGUTT against Ppp2r2b, the z-score was -0.893.

Consider GGUCUGUGGACUGAACUUATT against Bcl2l11, for which the z-score was -2.6 (active).

On to GGCUUUUAACACCUUCAUUTT against Clptm1l, for which the z-score is 0.495.

As to CCGUGCACAACAUUGCCUATT against Qtrt1, the z-score is -0.552.

As to “CCAAAGUCAUAAUUCCAACTT against Timm23”, the z-score is 0.202.

As to CCCGUGCCUUCCUUAAAGCTT against Ggt6, the z-score is 0.327.

For CCAAUGCAAUGUUAGCUUUTT against Tas1r3, the z-score was 0.898.

Consider GGUGGCUUUAGGGAACAUUTT against Dctn3, for which the z-score was 0.369.

Turning to GGAGUGAAGGGUCAUCCAGTT against Col9a2, the z-score is 5.07 (active).

GGAGGUAGAAAAGACAAAATT against Jrk: the z-score is 1.96.

Turning to GGAUCAUCUCUUUGGGCUGTT against Tmem37, the z-score is 0.127.

For GGCUAUGGAACAAAGUACUTT against Sostdc1, the z-score was 0.838.

As to GGUCUACGGCACCUUCUAUTT against Bsnd, the z-score was -0.438.

For the sequence GUUGUAUUUCUUUGUCCUCTT against Olfr1097, the z-score was 2.21 (active).

Regarding GGAUGUUGUUUAUCGAGGATT against Med21, the z-score was -0.572.

Take GGUUUGAAUGUCACCGGCATT against Defb29: the z-score is -1.22.

Regarding GCAUUUGAUGAAGACUCGATT against Barx2, the z-score was 0.467.

For GGUCAGGUAGGGAUAUACATT against Dele1, the z-score is -1.59.

As for GGAUCCCAUUAGAAAGAAATT against Cbx2, the z-score was 0.316.

Regarding GCAAUUUGCUCAUCUCUAATT against Dcc, the z-score was 1.89.

On to GGAUGCUGAAGUGAAGGACTT against Myt1, for which the z-score is -0.157.

For the sequence CCAUAGCUCUGGAAUGGUGTT against Kcnt1, the z-score is -2.59 (active).

In the case of CGAAUCAUGUGUUUGCACATT against Camkk2, the z-score is 1.21.

On to GGUGGACUCUGUUUAAAAATT against Mtnr1a, for which the z-score was 0.971.

GCACAAACUUAUGCUCUUUTT against Klrc3: the z-score was -1.76.

As for GCUUCUGGUUUUCGGCUAUTT against Sfswap, the z-score is 0.427.

GGUCAUCCUCAAGUCUCCUTT against Stmn3: the z-score was -2.28 (active).

On to GUAAUUCACAGCCUCUCCGTT against Pitx3, for which the z-score is 1.03.

For AUGGGAGAAUCAGCAGAACTT against Set, the z-score was -2.77 (active).

Regarding GGAGGGCAGAUCUACGAUGTT against Aars, the z-score is 0.182.

Regarding GGCAACAUGGUGAUCAUCGTT against Olfr323, the z-score was -0.461.

On to GGUUGUUGCGCAAAUUUAATT against Vmn2r7, for which the z-score was 1.43.

Turning to GGCUGACUUUCUGUCACAGTT against Olfr655, the z-score was 1.03.

Turning to GGACACCAACAUAUUGUUCTT against Slc13a2, the z-score was -0.128.

For the sequence GGACCUGAGUUAGGAGAAUTT against Zfp105, the z-score was -2.06 (active).

With CGGUGUUUGAAAUCGUGCATT against Dgcr6, the z-score is 0.533.

As for ACUUCACCAUGGUACCCGGTT against Tspo, the z-score is 1.06.

GGCAAUUCUUAACCUGUCCTT against Tacc1: the z-score is -2.75 (active).

Turning to GCUUUUGUUACAUAAUGCUTT against Tmem237, the z-score was 1.12.

As to CGGAGUUGAGCCAGAAAAATT against Fbxo31, the z-score is -0.777.

For GGCUGUGUUGUCGAUUUCCTT against Nkain3, the z-score is 0.351.

Turning to “GCAAGCACGGAGAACCAAUTT against Selenoi”, the z-score was -0.212.

For GGAAAUGACCUACGAAGAATT against Pfkfb4, the z-score is -1.26.

Take GCCACUCACUAUGCUACUCTT against Pnpla2: the z-score is -2.62 (active).

For the sequence GCUACGUUCAGUUCCAUUGTT against Eddm3b, the z-score was -0.321.

For CCAUCUCUUACUAUCCAUGTT against Cmbl, the z-score is -1.03.

Take GGGAUCAAAGAUCAGUUAATT against Pih1d2: the z-score was -0.98.

For the sequence GGACAUUUUCAAACAAGGCTT against Mthfs, the z-score is -1.07.
